BL2 CD40 inh = inhibitors of CD40-induced NF-kB signaling, primary screen, BL2 cells, luciferase reporter, single point | inhibition, % at 10 µM | hit rate 0.94% among 83,000 | CD40L-induced, 4 h;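 active = mean inhibition of at least 50% with a set share of replicates also reaching that level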;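 note: 0% = neutral control wells and 100% = IKK inhibitor VII at 50 µM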
Starred values were filed as active, the others as inactive; [ ] = remark or other dose. Only a selection was taken, and hits are over-represented in it overall.

SMILES	BL2 CD40 inh
O=C(Cc1ccncc1)N1CCCCN2[C@H](CO)[C@H](c3ccc(C#Cc4ccccc4F)cc3)[C@H]2C1	-10.8[25 µM]
CS(=O)(=O)N1C[C@@H]2C(c3ccc(Br)cc3)[C@H](C1)N2CC1CC1 (stereo not given in full)	2.9
CC(=O)N1C[C@@H]2N[C@H](C1)C2c1ccccc1 (stereo not given in full)	-4.4
O=C1CC[C@@]2(O)[C@H]3Cc4ccc(O)c5c4[C@@]2(CCN3CC2CC2)[C@H]1O5	-6.1
O=C1CNC[C@@H]2[C@@H](c3ccc(Br)cc3)[C@@H](CO)N12	0.3[25 µM]
O=C(Cc1cccnc1)N1CCCCN2[C@H](C1)[C@@H](c1ccc(C#CC3(O)CCCC3)cc1)[C@@H]2CO	0.0[25 µM]
O=C1Nc2cc(Cl)c(Cl)cc2N2CCNCC12 (stereo not given)	-27.2[25 µM]
c1cncc(-c2ccc(C3[C@H]4CNC[C@@H]3N4CC3CC3)cc2)c1 (stereo not given in full)	2.8[25 µM]
COC(=O)C=CC(=O)NC1CCC2(O)C3Cc4ccc(O)c5c4C2(CCN3CC2CC2)C1O5 (stereo not given)	5.4[25 µM]
OCC1OC(n2cnc3cc(Cl)c(Cl)cc32)C(O)C1O (stereo not given)	47.0*
CC(=O)N1C2CN(C)CC1C2c1ccc(Br)cc1 (stereo not given)	-2.3
OC[C@@H]1[C@@H]2c3ccccc3NC[C@@H]2N1Cc1cccnc1	-11.0[25 µM]
O=C1/C(=C/c2ccccc2)C[C@@]2(O)C3Cc4ccc(O)c5c4[C@@]2(CCN3CC2CC2)[C@H]1O5	84.9*[25 µM]

Screening data: PubChem BioAssay, Broad Institute
